Screening results from PubChem BioAssay.
This is a sample that favours compounds with a hit; in the whole collection about 12% have one here.
VP16 counter = counter-screen for ROR gamma inhibitors: Gal4-VP16 reporter | Drosophila S2 Gal4-VP16 UAS-luciferase, luminescence, 20 h | Potency, µM (top dose mostly 53.6 µM), for the others: at the highest dose activity, negative = inhibition, most hits filed as inhibitors | actives 3.5% (n = 310,000) | AID 2546;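 also: Gal4-VP16 expression switched on by copper sulfate through the metallothionein promoter; nearly all actives have a fitted effect of over 50% in size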
PLK1 PBD inh = blocks phosphopeptide binding to human PLK1 polo-box domain. P53350. Plk1 PBD binding of FITC phosphopeptide, fluorescence polarization. Potency, µM, without a hit: max response, negative = inhibition, hits mostly inhibitors. actives 2.8% (n = 360,000). AID 720504; also: series mostly up to about 57 µM; nearly all actives have a fitted effect of over 65% in size
RORgamma inh = ROR gamma (mouse) transcription inhibition; P51450; Drosophila S2 Gal4-RORgamma UAS-luciferase reporter, 20 h; Potency, µM (titrated, usually from 53.6 µM), without a hit: at the highest dose activity change, negative = inhibition, hits mostly inhibitors; actives 5.4% (n = 310,000); also: nearly all actives have a fitted effect of over 60% in size
Target sequence (P51450 whole entry, looked up, the tested form may be a part): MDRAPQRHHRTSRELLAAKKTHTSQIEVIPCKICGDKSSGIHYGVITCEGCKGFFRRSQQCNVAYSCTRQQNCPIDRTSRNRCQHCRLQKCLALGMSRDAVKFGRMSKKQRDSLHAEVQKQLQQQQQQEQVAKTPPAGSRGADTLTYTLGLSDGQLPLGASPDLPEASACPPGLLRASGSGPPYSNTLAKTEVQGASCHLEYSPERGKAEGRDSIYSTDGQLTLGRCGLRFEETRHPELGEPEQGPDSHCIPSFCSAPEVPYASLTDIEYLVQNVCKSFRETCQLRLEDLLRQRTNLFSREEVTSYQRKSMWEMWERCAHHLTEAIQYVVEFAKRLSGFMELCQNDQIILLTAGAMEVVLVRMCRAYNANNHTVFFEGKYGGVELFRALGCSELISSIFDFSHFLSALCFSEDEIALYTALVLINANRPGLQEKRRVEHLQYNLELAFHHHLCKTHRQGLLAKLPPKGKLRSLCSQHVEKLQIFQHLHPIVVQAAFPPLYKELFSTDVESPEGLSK
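Luminescence from a UAS-regulated Photinus luciferase reporter in stably transfected Drosophila Schneider cells is measured; decreased signal marks ROR gamma inhibition. Fusion expression is induced by 700 uM copper sulfate for 20 hr.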
Sfp PPTase inh = blocks B. subtilis Sfp PPTase activity | actives 3.5% (n = 310,000) | AID 1490 | Q9F4F7 | Potency, µM, for the others: largest response in the series, negative = inhibition, actives largely listed as inhibitors | Biochemical Sfp PPTase activity, qHTS;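 also: the enzyme is Sfp with the accession as filed and its product quenches rhodamine fluorescence; 0% = enzyme reaction without inhibitor and -100% = no enzyme wells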
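Compounds were incubated with enzyme (final 15 nM) for 15 min at room temperature before substrate addition started the reaction. Fluorescence at 525 nm excitation, 598 nm emission was recorded immediately and after 30 minutes.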
ALDH1A1 block = inhibitors of human aldehyde dehydrogenase 1A1 | P00352 | Purified ALDH1A1, NADH fluorescence, propionaldehyde substrate | Potency, µM (series often up to 75.3 µM), for inactives: at the top dose activity, negative = inhibition, actives largely listed as inhibitors | actives 7.3% (n = 220,000) | AID 1030; active = well fitted inhibition curve with a large enough effect, not every such curve was filed as active; inconclusive = small, poorly fitted or top-dose-only effect, or another doubt; inactive = no such curve, though single readings can be large or run the other way;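 also: plate controls were no enzyme wells and a reference inhibitor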
Starred values were filed as active, the others as inactive; ? = inconclusive; nt = no result given; [ ] = dose if it differs, or a comment. Unless noted, calls follow the shape of the dose curve; as a rule, active = well fitted curve in the direction sought with a large enough effect; inconclusive = small, poorly fitted or top-dose-only effect, or another doubt; inactive = no such curve, though single readings can be large; an effect the other way counts as inactive or inconclusive. Unless noted, % is scaled to controls: 0 for no effect and ±100 for the full control effect; potency is read from the fitted curve at half-maximal effect.

SMILES	VP16 counter	PLK1 PBD inh	RORgamma inh	Sfp PPTase inh	ALDH1A1 block
O=[N+]([O-])/C=C\c1ccc(N2CCOCC2)cc1	nt	30µM*	nt	nt	nt
COc1ccc(C(=O)NC2=NCCS2)cc1S(=O)(=O)N1CCCCC1C (stereo unspecified)	-2%	-13%	14µM*	0%	-4%
Cc1nn(C)c(C(=O)NCc2ccc(Cl)cc2)c1Cl	4µM*	-6%	?	8%	11%
COc1cc(/C=C2/NC(=O)N(CC(=O)Nc3ccc(C)cc3)C2=O)ccc1Oc1ccc([N+](=O)[O-])cn1	-11%	-7%	-14%	13%	-1%
Cc1ccc(CN2CCN(Cc3ccc(C)o3)[C@@H](C)C2)o1	nt	nt	nt	nt	5%[13.5 µM]
CCOCCn1c(=O)c2c(nc3n2CC(C)CN3Cc2ccccc2)n(C)c1=O (stereo unspecified)	4%	30µM*	-7%	-4%	nt
O=C(O)COc1ccccc1C1C2C(=O)N(c3ccccc3)C(=O)C2ON1c1ccccc1 (stereo unspecified)	10%	24µM*	7%	7%	25µM*
COC(=O)NC(c1cccc(C)c1)[C@]1(C(C)=O)CCCC1=O (stereo partly specified)	-7%[10 µM]	nt	7%[10 µM]	29%	1%[13.5 µM]
OC[C@@H]1CN(Cc2cccs2)C[C@H](n2cnc3c(NCc4ccco4)ncnc32)O1	nt	0%	nt	nt	nt
CCOC(=O)c1c(C)n(CCNC(C)=O)c2ccc(O)cc12	0%	0%	16%	8%	11%
CN(Cc1ccccc1)C(=S)Nc1cccnc1	-15%	21µM*	5%	9%	-5%
N=C(N)C(N=Nc1ccccc1)C(=N)N (stereo unspecified)	nt	nt	nt	nt	2%[13.5 µM]
CC(C(=O)NCCSCc1cccc(Cl)c1)N(c1ccccc1)S(C)(=O)=O (stereo unspecified)	-1%	2%	22%	-7%	nt
CCN(CC)S(=O)(=O)c1ccc(N2CCCCC2)c(NC(=O)c2ccncc2)c1	3%	-1%	-34%	7%	11µM*
Cc1cccc(NC(=S)N2CCCCCC2)c1	?	2%	?	-1%	?
O=C1c2ccccc2-c2nc3ccccc3nc21	-5%	-6%	-6%	3%	13µM*
COc1cc(/C=N/Nc2nc3ccccc3s2)ccc1OC(=O)c1ccccc1F	?	-2%	?	4%	0%
O=C(O)c1ccc(NC(=O)[C@H](Cc2ccc(O)cc2)NC(=O)c2ccccc2)cc1	6%	nt	1%	15%	nt
O=c1[nH]c2cc(C(F)(F)F)c(N3CCOCC3)cc2n(CP(=O)(O)O)c1=O	8%	nt	-8%	23%	7%
O=C1[C@H]2[C@H]3[C@H](O)[C@H](O)C/C(=N/OCc4ccccc4)[C@H]3CC[C@@H]2C(=O)N1Cc1ccc2c(c1)OCO2	-4%[10 µM]	nt	22%[10 µM]	20%	-4%[13.5 µM]
O=C(COC(=O)C1CCC(=O)N1)Nc1ccc(Oc2ccccc2)cc1 (stereo unspecified)	8%	-5%	19%	?	3%
Cc1ccc(S(=O)(=O)N2CCN(C(=O)c3ccc(-n4cncn4)c([N+](=O)[O-])c3)CC2)c(C)c1	nt	-4%	nt	nt	nt
O=C(O)c1ccc(F)c(S(=O)(=O)Nc2cccc(F)c2)c1	nt	nt	nt	nt	7%
CCCCC(=O)N/N=C/c1ccc(Sc2cccc3cccnc23)o1	11µM*	-19%	5.6µM*	35µM*	-10%
CC(C)(C)C(=O)Nc1cc2nn(-c3ccccc3)nc2cc1Cl	3.5µM*	1%	0.63µM*	2%	?
SMILES	VP16 counter	PLK1 PBD inh	RORgamma inh	Sfp PPTase inh	ALDH1A1 block
Cc1ccc(S(=O)(=O)N(C)CC(=O)N2CCCC2)cc1	3%	-6%	10%	21%	3.5µM*
CC1=NN(Cc2ccccc2)C(=O)C1C(c1ccccc1)C(C#N)C#N (stereo unspecified)	0%	24µM*	2%	-2%	?
O=C(COC(=O)c1cccnc1Cl)c1ccc(F)cc1	25%	-1%	18%	20%	-1%
Cc1cc2nc3c(=O)[nH]c(=O)nc-3n(C)c2cc1C=O	2%	nt	10µM*	7%	1%
Cc1cccc(C(=O)N[C@H](C(=O)Nc2ccc(S(=O)(=O)NC3=NCCCCC3)cc2)C(C)C)c1	-3%	-10%	-6%	3%	20µM*
O=C(NCc1n[nH]c(=S)n1-c1ccccc1)c1ccc(S(=O)(=O)N2CCOCC2)cc1	2%	-2%	-9%	-15%	18µM*
Oc1ccc(N2CCN(C(=S)NCCc3ccccc3)CC2)cc1	-2%	-29%	-3%	11µM*	11µM*
